# Measurements as given in PubChem BioAssay AID1626 (SRMLSC, 2009).
# “And” between values parts separate entries of the source, which are not always exact repeats. Equal entries are not always repeated. Out of some 220,000 compounds screened, about 2,000 (0.91%) were called active. Roughly 2% stayed inconclusive and do not appear here. The list is a sample of the results. Entries with a potency or affinity are not part of this list. A number with no mark means an inactive call. Cut-off read from the data, not from the text of the source: inconclusive = inhibition above about 80% without an active follow-up result; inactive = below that; test concentration not stated here.
# Test: M. tuberculosis H37Rv growth inhibitors, H37Rv strain (AID 1626);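 note: bacteria incubated seven days before Alamar blue readout; 0% = bacteria only wells and 100% = bacteria with antibiotic wells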
# Details: hits give high values, concentration not given here
row,SMILES,inhibition
1,O=c1cc(N2CCCCC2)c2ccccc2o1,-1.79%
2,CCOc1cc(CN2CCN(c3cccc(C(F)(F)F)c3)CC2)ccc1O,-11.9%
3,CCC/C=N/NC(=O)c1cccc(Br)c1,7.16%
4,Cc1ccc(-c2nsc(SCC(=O)NCc3ccc4c(c3)OCO4)n2)cc1,13.2%
5,Cc1ccccc1-c1nsc(SCC(=O)Nc2ccc3c(c2)OCO3)n1,16.3%
6,O=C(CSc1nc(-c2ccccc2Cl)ns1)Nc1ccc2c(c1)OCO2,98.8%
7,COc1ccc(-c2nsc(SCC(=O)NCc3ccc4c(c3)OCO4)n2)cc1,6.74%
8,Cc1ccc(NC(=O)C2CCCN(C(=O)c3ccc(Cl)cc3)C2)cc1C (stereo not given),2.5%
9,CC1=NN(C(=O)c2ccco2)C(O)(c2ccccc2)C1 (stereo not given),-2.5%
10,CC(=O)c1cccc(N(CC(=O)N2CCCCC2)S(C)(=O)=O)c1,1.7%
11,CCOc1cc(NC(=S)NCC2CCCO2)c(OCC)cc1NC(=O)c1ccc(F)cc1 (stereo not given),1.9%
12,COc1ccc(-c2[nH]ncc2CNCCn2cccn2)c(F)c1,-7%
13,COc1ccccc1OCC(O)CNCc1ccc2c(c1)OCO2 (stereo not given),-7.62%
14,CCCCN=Cc1c(C)[nH]n(-c2ccccc2)c1=S,-2.18%
15,Cc1[nH]n(-c2ccccc2)c(=O)c1C=NCCc1ccccc1,0.59%
16,CS/C(=C\[N+](=O)[O-])Nc1ccc(F)cc1,3.42%
17,O=C(CN1CCCc2ccccc21)NC(=O)NC1CCCCC1,6.06%
18,O=C(NC(Nc1nc2ccc([N+](=O)[O-])cc2s1)(C(F)(F)F)C(F)(F)F)c1cccnc1,5.87%
19,O=C(NC(Nc1nc2ccccc2s1)(C(F)(F)F)C(F)(F)F)c1ccccc1,-8.04%
20,Cc1cc2nnc(SCC(=O)NCc3cccs3)n2c(N)n1,-5.08%
21,COc1ccc(-c2nn(-c3ccccc3)cc2/C=N/n2cnnc2)cc1OC,-15.3%
22,COc1ccc(-c2nn(-c3ccccc3)cc2/C=N/NC(N)=S)cc1OC,2.96%

row,SMILES,inhibition
1,CCCn1nnnc1NC(=O)COc1ccc(CC)cc1,0.65%
2,CC(=O)N1N=C(c2cccnc2)OC1c1ccccc1Cl (stereo not given),2.68%
3,CC(C)CC(=O)Nc1ccc2ccccc2c1,85.1% and -4.53%
4,NC(=O)c1ccc(NC(=O)COC(=O)/C=C/c2cccs2)cc1,-2.1%
5,CCCCC(=O)Nc1ccc(C)c(O)c1,2.73%
6,Cc1ccc(NC(=O)COC(=O)/C=C/c2cccs2)cc1,-0.47%
7,C/C(=C\C(=S)Nc1ccccc1)Nc1ccccc1,4.78%
8,CCCCC(=O)Nc1cccc(NC(=O)CC)c1,3.01%
9,COc1ccc(N/C(C)=C/C(=S)Nc2ccccc2)cc1,29.2%
10,O=C(CS)Nc1ccc2ccccc2c1,-9.08%
11,O=S(=O)(CCOc1ccccc1)c1nc2ccccc2[nH]1,-6.66%
12,COCCCn1c(SCC(=O)Nc2nc3ccccc3s2)nnc1-c1ccoc1C,4.35%
13,Cc1cc(C)c(S(=O)(=O)N2CCCCC2)c(C)c1N(C)S(=O)(=O)c1ccc(Cl)cc1,1.13%
14,CCOc1nc(C)ccc1-c1noc(CC)n1,-1.19%
15,CCOC(=O)C1CSC(CC(=O)Nc2ccc(Cl)cc2)C(=O)N1 (stereo not given),-6.13%
16,OC1(CNCc2cn[nH]c2-c2cc3ccccc3o2)CCCCC1,-6.25%
17,COc1cccc(-n2c(SCc3c(C)noc3C)nnc2-c2cccc(S(=O)(=O)N(C)C)c2)c1,4.97%
18,Cc1ccccc1OCc1csc(N)n1,3.59%
19,CN=C(C)c1c(O)c2ccccc2oc1=O,-1.28%
20,CC(C)N(C(=O)Cn1c(SCC(=O)Nc2nccs2)nc2ccccc21)C(C)C,0.44%
21,CC(=O)N1N=C(c2cccc(Br)c2)OC12CCCC2,-8.1%
22,CC(=O)CC(=O)Nc1ccc(Nc2ccccc2)cc1,6.81%

row,SMILES,inhibition
1,Cc1nc(-c2ccc(NC(=O)CC(C)C)cc2)cs1,31.2%
2,CCOC(=O)C(C(=O)OCC)C(Nc1ccccc1)c1ccccc1 (stereo not given),1.08%
3,CCC(=O)Nc1ccc(-c2csc(C)n2)cc1,45.9%
4,CCOC(=O)CS(=O)(=O)c1ccc2ccccc2c1,-12.2%
5,CC(=O)Nc1ccc2ccccc2c1,12.4%
6,O=C(Nc1ccc(Cl)c([N+](=O)[O-])c1)ONC1=NCCCCC1,0.03%
7,CCCNC(=O)NC(=O)CN1C(=O)NC(C)(c2ccc(C)cc2)C1=O (stereo not given),-1.35%
8,CC(C(N)=O)N1C(=O)C2C3C=CC(C3)C2C1=O (stereo not given),-3.12%
9,Cc1ccc(-c2cc(C(=O)NCc3cccnc3)no2)cc1,3.89%
10,Cc1ccc(NC(=S)NCCc2c[nH]c3ccccc23)c(C)c1,4.17%
11,Cc1nn(C)cc1/C=C/C(=O)c1cccs1,2.82%
12,Cc1c(/C=C/C(=O)c2cccs2)cnn1C,-1.78%
13,CCN(CC)C(=S)SCC(=O)Nc1ncc2c(n1)CC(C)(C)CC2=O,1.56%
14,CC(=O)C1=C(C)NC(SCC(=O)c2ccc(Cl)cc2Cl)=C(C#N)C1c1ccco1 (stereo not given),12.4%
15,CC(=O)C1=C(C)NC(SCC(=O)c2ccccc2)=C(C#N)C1c1ccco1 (stereo not given),43.6%
16,CC(=O)C1=C(C)NC(SCC(=O)c2cc(Cl)ccc2Cl)=C(C#N)C1c1ccco1 (stereo not given),15.3%
17,CCOc1ccccc1NC(=O)CSC1=C(C#N)C(c2ccco2)C(C(=O)Nc2nc3ccccc3s2)=C(C)N1 (stereo not given),49.1%
18,CC(=O)C1=C(C)NC(SCc2ccc(C#N)cc2)=C(C#N)C1c1ccco1 (stereo not given),-1.27%
19,CC1=C(C(=O)Nc2ccccc2)C(c2ccco2)C(C#N)=C(SCC(=O)Nc2cccc(C)c2C)N1 (stereo not given),4.09%
20,CC(=O)C1=C(C)NC(SCC(N)=O)=C(C#N)C1c1ccco1 (stereo not given),-4.99%
21,CC(=O)C1=C(C)NC(SCC(=O)c2ccc(Cl)cc2)=C(C#N)C1c1ccco1 (stereo not given),50%
